Test results taken from ChEMBL document CHEMBL3988442, “University of Dundee, Small-Polar-MMV Screening Library” (2021).
The whole screen tested about 48,000 compounds, of which about 13,000 (27%) showed an effect of 50% or more. The list shows a part of the results.

Tested on: Wolbachia pipientis
Test: Anti-Wolbachia Cell-Based Screen
Type: functional
Parameters: scale not given: in the data most compounds retested in dose-response had high values
Conditions: 5 µM

Compound	Percent Effect
CCCNC(=O)c1cc(OC)c(OC)cc1N(C)S(C)(=O)=O	-23.04%
COCc1ncn2c1CN(S(=O)(=O)c1cccc(OC)c1)CC2	5.522%
CN(CCc1cccs1)C(=O)Nc1ccc2c(c1)C(=O)N(C)CC2	-32.58%
Cc1ccc(CC(=O)N2CCOC(c3nc(C(C)(C)C)n[nH]3)C2)cn1 (stereo unspecified)	10.27%
CC(NC(N)=O)C(=O)N(C)Cc1cccc(C(F)(F)F)c1 (stereo unspecified)	-8.418%
Cc1nonc1CN(C)Cc1cnn(-c2ccc(F)cc2)c1	116.4%
CC(SCCC(=O)NC(N)=O)c1ccccc1F (stereo unspecified)	-10.14%
COc1cc(C(C)=O)ccc1OCCNCc1ccco1.Cl	-30.68%
Cc1nccn1CCN(C)C(=O)c1cn(-c2ccccc2)nn1	107.7%
CC(Cn1cccn1)NCc1csc(-c2ccccc2)n1 (stereo unspecified)	5.94%
Cc1cccc(C(=O)N2C[C@@H]3[C@H](CC(=O)N4CCCC4)[C@@H]3C2)n1	-9.844%
CC(C)(C)C(=O)NCCNCc1ccc(Cl)c2cccnc12	-7.376%
Cc1ncc(C(=O)NC2CCc3nccn3C2)c(C(C)C)n1 (stereo unspecified)	126.1%
Cc1cc(NS(=O)(=O)CC2CCCCO2)ccc1F (stereo unspecified)	4.819%
Cc1nc(CNC(=O)NCc2cccnc2N(C)C)cs1	95.24%
Cc1cnc(CN(C)C2CCN(CCn3cc(C#N)cn3)C2)o1 (stereo unspecified)	2.575%
COc1ccc(CN(C)c2ncc(S(N)(=O)=O)s2)c(OC)c1	-0.4358%
CCC(CO)n1cnc2scc(C)c2c1=O (stereo unspecified)	100.6%
Cc1csc(N(C)C(=O)C2CC(=O)N(CCc3ccccc3)C2)n1 (stereo unspecified)	4.812%
NC(=O)COc1ccc(CN2CC[C@@]3(O)CCCC[C@H]3C2)cc1Cl	11.68%
CC(C)(C)Oc1ccc(NCC(=O)NCc2ccco2)cc1	90.6%
O=C(O)C(F)(F)F.O=S(=O)(C1CC1)N1CCC2(CN(c3ccccn3)C2)C1	2.12%
OC(CN1CCOCC1)c1ccc(OC(F)(F)F)cc1 (stereo unspecified)	-7.461%
CCc1ncnc2c1CCN(Cc1ccc(OC)cc1)CC2.O=C(O)C(F)(F)F	-14.19%
CN1CCN2C[C@@H](NC(=O)c3nc4ccccc4[nH]3)C[C@H]2C1	10.91%
O=S(=O)(Nc1cnn(C2CCOCC2)c1)c1ccc(Br)cc1	132.2%
